Test results published in PubChem BioAssay (NCI).
Compounds without any hit were thinned out: in the full panel of roughly 79,000, 15% have a hit. A number with no mark means an inactive call. The source made the active and inactive calls. Rule as the data show it: active = growth inhibition above about 70%; inactive = the rest.

Key:
[1] = NCI Yeast Anticancer Drug Screen. Data for the rad50 strain (AID 155);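 also: 0% = growth of vehicle-only cultures of the same strain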; conditions: S. cerevisiae rad50 strain growth inhibition; at 50.0 µM; stronger effect = higher value
Outline: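 A DNA repair-deficient yeast mutant serves as the test organism; compound-induced growth inhibition is calculated against vehicle-treated cells.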

[2] = NCI Yeast Anticancer Drug Screen. Data for the mec2-1 strain (AID 157); conditions: S. cerevisiae mec2-1 strain, at 50.0 µM, stronger effect = higher value
Outline: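 Each compound was tested on mec2-1 yeast, a strain altered in DNA damage repair or cell cycle control. Growth inhibition is reported relative to vehicle.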

[3] = NCI Yeast Anticancer Drug Screen. Data for the sgs1 mgt1 strain (AID 161);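 also: 0% = growth of cultures given vehicle only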; conditions: S. cerevisiae sgs1 mgt1 strain, at 50.0 µM, stronger effect = higher value
Outline: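 Test agents were incubated with a DNA-repair-mutant yeast strain. Growth was then read and compared against vehicle-treated controls.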

[4] = NCI Yeast Anticancer Drug Screen. Data for the cln2 rad14 strain (AID 165);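 also: 0% = growth equal to vehicle treated cultures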; conditions: S. cerevisiae cln2 rad14 strain, at 50.0 µM, stronger effect = higher value
Outline: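 Test compounds were added to cln2 rad14 yeast cultures; inhibition of growth was then determined by comparison with vehicle treatment.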

[5] = NCI Yeast Anticancer Drug Screen. Data for the bub3 strain (AID 167); conditions: S. cerevisiae bub3 mutant strain, at 50.0 µM, stronger effect = higher value
Outline: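 Inhibition values come from growth of compound-treated mutant yeast normalised to vehicle-treated controls.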

[6] = NCI Yeast Anticancer Drug Screen. Data for the mlh1 rad18 strain (AID 175); conditions: S. cerevisiae mlh1 rad18 strain growth inhibition; at 50.0 µM; stronger effect = higher value
Outline: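 Inhibition values reflect reduced growth of mutant yeast versus vehicle-treated controls following compound exposure; the mutations affect DNA damage repair.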

| SMILES | growth inhibition [1] | growth inhibition [2] | growth inhibition [3] | growth inhibition [4] | growth inhibition [5] | growth inhibition [6] |
| --- | --- | --- | --- | --- | --- | --- |
| CC(=O)OCC(OC(C)=O)C1OC(OCc2ccccc2)C(OC(C)=O)C(OC(C)=O)C1OC(C)=O (stereo unspecified) | -10.1% | -4.2% | -17.6% | 44% | -3% | -5.85% |
| O=[N+]([O-])c1cccc2c(-c3nccc4c([N+](=O)[O-])cccc34)nccc12 | -16.9% | -1.35% | -19.4% | -21.8% | -16.2% | -19% |
| CCOC(=O)NCC(=O)NCC(=O)NCC(N)=O | -14.2% | -19.2% | -12.9% | -9.65% | -25.1% | 7.95% |
| C#CC(C)(C)OCC(O)CCl (stereo unspecified) | 1.85% | 5.65% | 1.65% | -28.8% | -15.4% | 2.45% |
| O=c1cc(CO)oc2c3c(cc(O)c12)OCC(COC1OC(CO)C(O)C(O)C1O)=CC3 (stereo unspecified) | -1.25% | -8.75% | -1.75% | -13.9% | -0.55% | -0.9% |
| COC(=O)C(=O)C(C(C)=O)C(=O)C(=O)Nc1ccc(C)cc1C (stereo unspecified) | 19.1% | 14.1% | 1.95% | 15.2% | 26.1% | 17.9% |
| O=S(=O)(O)c1ccc(S)cc1 | 2.7% | 1.55% | 16.7% | -6.5% | -31% | 1.6% |
| CNCC(SC)c1ccc(O)c(O)c1 (stereo unspecified) | -9.8% | -14.8% | -20.4% | -15.7% | -31% | -2.6% |
| CS(=O)(=O)Nc1nc2ccccc2c(=O)o1 | -50.8% | -21.9% | -15.3% | -39.7% | 3.75% | 4.85% |
| O=c1c2cc([N+](=O)[O-])ccc2n2n1CCCC2 | 15.1% | 9.45% | -13.8% | 16.9% | -16% | -10.4% |
| N#Cc1cccc(/C=C\C(=O)c2ccccc2)c1 | 22.9% | 8.65% | 5.4% | 17.3% | 61% | 13.9% |
| NC(CCCOS(=O)(=O)O)Cc1ccc2ccccc2c1 (stereo unspecified) | -10.6% | 9.35% | 16.6% | 10.2% | 3.55% | 8.9% |
| CCCCCCCCCCCCCCCC(=O)OCC1OC(OC2(COC(=O)CCCCCCCCCCCCCCC)OC(COC(=O)CCCCCCCCCCCCCCC)C(OC(=O)CCCCCCCCCCCCCCC)C2OC(=O)CCCCCCCCCCCCCCC)C(OC(=O)CCCCCCCCCCCCCCC)C(OC(=O)CCCCCCCCCCCCCCC)C1OC(=O)CCCCCCCCCCCCCCC (stereo unspecified) | -6.25% | -26% | -34.1% | -14.7% | -13.9% | -6% |
| O=C(OCOC(=O)c1ccccc1)c1ccccc1 | -23.1% | -5.95% | -8.6% | -18.5% | -4.7% | -6.55% |
| COc1cc(/C=C/C(=O)NCCc2c[nH]c3ccc(O)cc23)ccc1O | -9.25% | -0.75% | 9.3% | 11.8% | 3.15% | 6.75% |
| Nc1ccc(S(=O)(=O)Nc2ccc([N+](=O)[O-])cn2)cc1 | -28.4% | -43% | 17.2% | 17% | -20.4% | -15.6% |
| CCC1(C)C(=O)C(C)(CC)C1=O (stereo unspecified) | 23.6% | 20.6% | 21.4% | 0.6% | 20% | 6.85% |
| Cc1ccc(OC(=O)c2ccccc2)cc1CC(Cl)(Cl)Cl | -0.75% | -6% | -9.3% | -19.3% | 2.8% | -14.3% |

| SMILES | growth inhibition [1] | growth inhibition [2] | growth inhibition [3] | growth inhibition [4] | growth inhibition [5] | growth inhibition [6] |
| --- | --- | --- | --- | --- | --- | --- |
| Cc1ccc(S(=O)(=O)OCC2(COS(=O)(=O)c3ccc(C)cc3)CCC2)cc1 | -7.8% | -7.75% | 0.25% | -8.95% | 16% | -15% |
| COc1ccccc1N/C(=C\C(=O)C(=O)NC12CC3CC(CC(C3)C1)C2)c1ccccc1 | 11.4% | 2.55% | 8.65% | 2.25% | 3.75% | 14.2% |
| CS/N=C(/c1ccc(/C(=N/SC)N(C)C)cc1)N(C)C | 0.9% | -8.5% | 8.8% | -5.35% | -24.4% | 5.75% |
| O=C(C/C(=C/c1ccccc1)[N+](=O)[O-])c1ccccc1 | 99.2% (active) | 99.2% (active) | 99.3% (active) | 98.8% (active) | 99% (active) | 98.8% (active) |
| CCCCCCCCCCCCCCCSc1ccc2ccccc2c1 | -17% | 1.35% | -5.2% | -25.2% | -13.8% | -13.5% |
| CC(C)NCC(O)COc1c2ccccc2nc2ccccc12 (stereo unspecified) | -8.65% | -21.8% | -24.2% | -1.65% | -20.1% | 12.9% |
| CN(C)CC(C(N)=O)C(N)=O | -26.1% | -18.8% | -19.8% | 9.6% | -10.5% | 7.45% |
| O=C(Nc1ccccc1)C1C2C=CC(CC2)C1C(=O)Nc1ccccc1 (stereo unspecified) | -0.25% | 4.95% | 7.7% | -10.2% | -11.5% | -13.6% |
| O=S(=O)(O)CO | 16.9% | 4.6% | 26% | 7.35% | -7.7% | 20.4% |
| CC1CN(Cc2ccccc2)CCC1N1CCCC1 (stereo unspecified) | 24.8% | 11.8% | 27.6% | 29.4% | 23.2% | 21.4% |
| CC(C)c1nc2c([nH]1)c(=O)n(C)c(=O)n2C | 30.2% | 6.85% | 26.4% | 18% | 2.8% | 17.9% |
| CCOC(=O)C(Cc1cn(C(C)=O)c2ccccc12)P(=O)(OCC)OCC (stereo unspecified) | -12.7% | -21.6% | -15.2% | -1.15% | 1.05% | -27% |
| COc1ccc(C(O)C2CCCN(C)S2(=O)=O)cc1 (stereo unspecified) | 13.4% | 21.9% | 2.75% | 15.5% | 30.6% | 15.6% |
| CCCCSCCC(=O)O | 18.4% | -3.05% | -22.2% | 3.95% | 5.95% | 5.85% |
| O=C(O)C1CCC1C(=O)O (stereo unspecified) | -18.1% | -24.1% | -23.5% | -23.9% | 10.2% | -2.5% |
| c1ccc2c(c1)ccc1c2ccc2c1cc1ccccn12 | -4.2% | 7.45% | -13.2% | -14.7% | -20.3% | 0.8% |
| O=CNC(Cc1ccccc1)c1ccc(OCc2ccccc2)cc1 (stereo unspecified) | 0.75% | 5% | 1.55% | 31.1% | 31.6% | 16.9% |
| O=c1cc(O)nc2cn[nH]n12 | 4.8% | -22.4% | 7.65% | 13.4% | -3.45% | 1.6% |
